HSF1 inh – HSF1 inhibition. NIH3T3-HGL HSE-luciferase, MG132-induced, luminescence 8 h; hits give low values. activity change, negative = inhibition, % at 7.5 µM (by protocol). 300,000 tested, 0.77% active;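 active = more than half of replicate wells show activity change below -50%, luminescence cut by over half; inconclusive = some wells, but at most half, below -50%; inactive = no replicate well below -50%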;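 note: luciferase reports HSF-1 transcriptional activity via heat shock element; 0% = median of DMSO wells and -100% = zero luminescence signal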
Wnt bcat act – activators of Wnt/beta-catenin signaling | Wnt/beta-catenin reporter cell assay, activator, plate reader | activation, % at 9.35 µM | 300,000 tested, 1.2% active | AID 743398; in the data active = activation above about 30%, passing the limit was not always enough; inconclusive = no clear call, values can overlap the other calls;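 note: 0% = neutral control wells and 100% = positive control wells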
esBAF inh – blocks esBAF chromatin remodeling in mouse ES cells | 350,000 tested, 2% active | reporter increase, % at 12.5 µM | Bmi1-luciferase knock-in reporter, 24 h; 100% = twice the neutral-well signal; in the data active = activation above about 40%; inconclusive = no clear call, values can overlap the other calls;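 note: 0% = median of the plate's neutral control wells and 100% = double that signal; a rise in the Bmi1 reporter signal indicates esBAF inhibition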
MITF act – increases MITF-driven TRPM1 promoter luciferase signal. SK-MEL-5 TRPM1-promoter luciferase, 24 h; % of positive control, neutral wells = 0. activation, % at 12.5 µM. 300,000 tested, 0.75% active. AID 588334;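 active = mean activation of at least 80% with every replicate also reaching 80%; inconclusive = mean reaches 80% but some replicate falls short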;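 note: 0% = neutral control wells and 100% = parthenolide positive control wells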
HSF1 activator – increases HSF-1 driven luciferase reporter signal; NIH3T3-HGL HSF-1 luciferase reporter, MG132, 8 h; 100% = twice DMSO control signal; activation, % at 9 µM; 300,000 tested, 1.7% active;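 active = mean replicate activation of at least 50% with a set share of replicates each reaching 50%; inconclusive = only one of those two conditions met; inactive = mean below 50% and too few replicates reaching it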;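 note: 0% = median of the neutral control wells and 100% = twice that signal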
Active calls of the source: *; ! = a repeat was not active. Sampled rows, rich in hits. Any-hit rate of the full collection: about 3.8%.

What do the screens show for `Cn1cnc2c1c(=O)n(Cc1ccccc1)c(=O)n2C`?
HSF1 inh: -5; Wnt bcat act: 32*; esBAF inh: 1; HSF1 activator: -25

How did Cc1cccc(NC(=O)c2cccc([N+](=O)[O-])c2O)c1C do in these assays?
Wnt bcat act: 49*; MITF act: 65

How did CC(C)(C)c1ccc(C(=O)NC(=S)Nn2cnnc2)cc1 do in these assays?
HSF1 inh: -30; Wnt bcat act: 10; esBAF inh: 44*; MITF act: 11; HSF1 activator: -32

Results for Cc1ccc(NC(=O)C(=O)NC2CCCCC2)cc1 ?
HSF1 inh: 17; esBAF inh: 24; MITF act: inconclusive; HSF1 activator: 46

How did CO[C@H]1CN(C)C(=O)c2cc(NC(=O)Nc3c(C)noc3C)ccc2OC[C@H](C)N(CCC(F)(F)F)C[C@@H]1C do in these assays?
esBAF inh: 2

Results for O=C(C1CCC(Cn2c(=S)[nH]c3ccccc3c2=O)CC1)N1CCOCC1 (stereo not drawn) ?
HSF1 inh: 8; esBAF inh: 12; HSF1 activator: 33

Results for COc1ccc(-n2ncc3c(NCc4ccco4)ncnc32)cc1 ?
HSF1 inh: -3; esBAF inh: 22; HSF1 activator: 0

Results for COc1ccc(S(=O)(=O)Nc2ccc3c(c2)C(=O)N([C@H](C)CO)C[C@H](C)[C@H](CN(C)C(=O)Nc2ccccc2)OCCCC[C@@H](C)O3)cc1 ?
esBAF inh: -2

How did COc1ccc(CNC(=O)C[C@H]2C[C@H]3c4cc(NC(=O)CN(C)C)ccc4O[C@H]3[C@H](CO)O2)cc1 do in these assays?
esBAF inh: 0

How did Nc1ccc(-c2nc3ccccc3s2)cn1 do in these assays?
HSF1 inh: 17; Wnt bcat act: 38*; esBAF inh: 13; MITF act: 39; HSF1 activator: 43

What do the screens show for `O=C(/C=N/NC(=O)c1ccccc1Br)c1ccccc1`?
HSF1 inh: 12; Wnt bcat act: 11; MITF act: 32; HSF1 activator: 59*

Results for Cc1cc(N2CCOCC2)ccc1/C=C\[N+](=O)[O-] ?
HSF1 inh: 75; Wnt bcat act: 1; MITF act: -57; HSF1 activator: 80*

Results for CCOC(=O)CN1C(=O)S/C(=C/c2ccc(C)o2)C1=O ?
HSF1 inh: -1; Wnt bcat act: 0; esBAF inh: 12; MITF act: 13; HSF1 activator: 1

Results for COc1ccc(-c2cc(-c3ccc(OC)cc3)nc(-c3ccc4c(c3)NC(=O)CO4)c2)cc1 ?
HSF1 inh: 8; Wnt bcat act: -2; esBAF inh: -1; MITF act: 8; HSF1 activator: 23

Results for COc1ccc(-c2coc3cc(OC(C)=O)ccc3c2=S)cc1 ?
Wnt bcat act: -3; esBAF inh: 66*; MITF act: 87*

How did O=C1CCCC/C1=C/Nc1cccc(C(F)(F)F)c1 do in these assays?
HSF1 inh: -2; Wnt bcat act: 21; MITF act: 6; HSF1 activator: -5

Results for Oc1ccc2ccccc2c1/C=N/Nc1nnc(-c2ncc[nH]2)c2ccccc12 ?
HSF1 inh: -10; esBAF inh: -57; HSF1 activator: -9

Results for Cc1ccc(Nc2nnc(-c3ccccc3N)o2)cc1C ?
HSF1 inh: 9; Wnt bcat act: 37*; HSF1 activator: 33

What do the screens show for `C[C@@H]1CN([C@@H](C)CO)C(=O)c2cccc(NC(=O)Nc3ccc4c(c3)OCO4)c2O[C@H]1CN(C)C(=O)Nc1ccccc1`?
esBAF inh: 5

Results for Cc1snc2sc(C(=O)c3ccc(Br)cc3)c(N)c12 ?
HSF1 inh: 0; MITF act: 88*; HSF1 activator: 24

How did CNc1ccc(/C=C2\COc3ccccc3C2=O)cc1[N+](=O)[O-] do in these assays?
HSF1 inh: 30; esBAF inh: 49*; MITF act: 31; HSF1 activator: 39

What do the screens show for `Fc1ccccc1NC(=S)NCCc1ccccc1`?
HSF1 inh: 10; Wnt bcat act: -1; esBAF inh: 49*; HSF1 activator: 8

What do the screens show for `C=C1SC(=Nc2ccccc2Cl)N(C(=O)c2sc3ccccc3c2Cl)C1(C)C`?
HSF1 inh: 6; Wnt bcat act: 8; MITF act: 19; HSF1 activator: 57*

What do the screens show for `Cc1noc(C)c1S(=O)(=O)N(C)C[C@H]1OCCCC[C@@H](C)Oc2ccc(NC(=O)c3ccccc3)cc2C(=O)N([C@@H](C)CO)C[C@@H]1C`?
esBAF inh: -1

What do the screens show for `CCOc1c(Cl)cc(C2NC(=O)NC(C)=C2C(=O)NCc2ccccc2)cc1OC` (stereo not drawn)?
HSF1 inh: -8; esBAF inh: 50*; MITF act: 31; HSF1 activator: -3

What do the screens show for `O=C(Cn1nnc(-c2ccccc2)n1)N/N=C/c1cc([N+](=O)[O-])ccc1O`?
HSF1 inh: -28; Wnt bcat act: -1; MITF act: -14; HSF1 activator: -31

Results for CCN(CC)S(=O)(=O)c1ccc(C(=O)Nc2ccc(C(F)(F)F)n(C)c2=O)cc1 ?
HSF1 inh: -5; Wnt bcat act: -1; esBAF inh: -9; MITF act: -2; HSF1 activator: 1

What do the screens show for `C=CCNc1nc(Nc2ccccc2F)nc(OCC)n1`?
HSF1 inh: 23; Wnt bcat act: 18; esBAF inh: 85*; MITF act: 45; HSF1 activator: 42

How did C/C(N)=C(/C#N)C(=O)CSc1nnc(-c2ccc(OC(F)F)cc2)o1 do in these assays?
HSF1 inh: 46; Wnt bcat act: 16; esBAF inh: 65*!; MITF act: 73; HSF1 activator: 78*

How did COC(=O)C1=C(CN2CCCc3ccccc32)NC(=O)NC1c1ccc(F)cc1 (stereo not drawn) do in these assays?
HSF1 inh: -71*; Wnt bcat act: -24; esBAF inh: -78; MITF act: -87; HSF1 activator: -74

What do the screens show for `CCc1ccc(C(=O)N/N=C(\C)c2ccncc2)s1`?
HSF1 inh: -74*; Wnt bcat act: 10; MITF act: 55; HSF1 activator: -79

What do the screens show for `CCN(CC)S(=O)(=O)c1ccc2c(c1)nc(SCC(=O)NC1CC1)n2-c1ccccc1OC`?
HSF1 inh: 16; Wnt bcat act: -3; esBAF inh: 7; MITF act: 8; HSF1 activator: 56*

Results for COc1ccccc1OCc1csc(N)n1 ?
HSF1 inh: 4; Wnt bcat act: 0; esBAF inh: 0; MITF act: 9; HSF1 activator: 9

How did CN(C)c1ccc(C(=O)Nc2cccc(S(=O)(=O)N3CCCC3)c2)cc1 do in these assays?
Wnt bcat act: 14; esBAF inh: 62*; MITF act: 47
